TRHR enhancer: qHTS for Small Molecule Agonists and Allosteric Enhancers of Human TRH Receptor: Primary Screen for Enhancers; 0.66% of 360,000 active; enhancement, % at 2 µM; Thyrotropin-releasing hormone receptor (Homo sapiens), P34981; TRHR cells, fluo-8 calcium fluorescence, EC20 TRH enhancement; AID 493056, 2011; in the data active means enhancement above about 30%; further: 0% is about no effect
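TRHR-expressing cells loaded with fluo-8 calcium dye were read kinetically (ex 480/em 530) during compound addition, then stimulated with an EC20 of TRH (10 nM final). Enhancement of the Gq-mediated intracellular calcium response was scored.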
D1 PAM: Potentiators of Human D1 Dopamine Receptor: qHTS; potentiation, % at 10 µM; D(1A) dopamine receptor (Homo sapiens), P21728; HEK293 TREx D1 cells, calcium flux, dopamine EC20 potentiation; AID 504651, 2011; 0.036% of 360,000 active; in the data active means potentiation above about 30%; further: 0% is about no effect
Target sequence (P21728 whole entry, looked up): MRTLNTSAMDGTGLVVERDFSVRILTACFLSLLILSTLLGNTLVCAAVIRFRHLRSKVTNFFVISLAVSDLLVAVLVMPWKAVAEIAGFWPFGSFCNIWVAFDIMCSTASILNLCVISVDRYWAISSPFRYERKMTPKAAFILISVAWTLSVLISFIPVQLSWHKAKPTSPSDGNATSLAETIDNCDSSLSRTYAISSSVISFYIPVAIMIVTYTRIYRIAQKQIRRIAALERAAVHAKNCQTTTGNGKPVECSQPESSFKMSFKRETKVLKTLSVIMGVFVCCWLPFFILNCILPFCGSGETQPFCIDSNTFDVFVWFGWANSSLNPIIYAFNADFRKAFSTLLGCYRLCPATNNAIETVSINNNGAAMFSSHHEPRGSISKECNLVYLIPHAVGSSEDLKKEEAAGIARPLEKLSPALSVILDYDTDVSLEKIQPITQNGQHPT
TRHR agonist: qHTS for Small Molecule Agonists and Allosteric Enhancers of Human TRH Receptor: Primary Screen for Agonists. Thyrotropin-releasing hormone receptor (Homo sapiens), P34981. 0.18% of 360,000 active. TRHR cells, calcium flux fluo-8, FDSS agonist mode. activation, % at 2 µM; further: 0% is about no effect
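TRHR-expressing cells loaded with fluo-8 calcium dye; 23 nL library compound pin-transferred, kinetic FDSS fluorescence (Ex 480/Em 530) recorded about 180 s for agonist-induced calcium release, before a 10 nM TRH EC20 addition for potentiator mode.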
D1 ag: Allosteric Agonists of the Human D1 Dopamine Receptor: qHTS; activation, % at 2 µM; AID 504660, 2011; HEK293 T-REx D1 cells, calcium flux, agonist mode; 1% of 360,000 active; D(1A) dopamine receptor (Homo sapiens), P21728; further: 0% is about no effect
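Inducible HEK293 T-REx D1 cells, force-coupled to calcium signalling, were plated at 4000 cells/well with tetracycline and held overnight at 30 C. After no-wash calcium dye loading, compound-evoked calcium rise over 180 s flagged agonists.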
D1 antagonist: Antagonist of Human D 1 Dopamine Receptor: qHTS. HEK293 TREx D1 cells, calcium flux, dopamine EC80; active compounds read low. activity change, negative = inhibition, % at 10 µM. 3.2% of 360,000 active. AID 504652, 2011; in the data active means activity change below about -30%; further: on the % scale 0 is the no-effect control and ±100 the full control effect
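Kinetic fluorescence of a calcium dye serves as the read-out. D1-expressing Hek293 Trex cells, induced overnight at 30 C, are exposed to compound for 180 s before an EC80 dopamine addition, then read 180 s further.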
Active calls of the source: *; . = no result given; ! = a repeat was not active. Sampled rows, rich in hits. Any-hit rate of the full collection: about 4.7%. Unless noted, no stated cut-off is given here; in the data, active means activation above about 30%; inactive means the rest.

SMILES | TRHR enhancer | D1 PAM | TRHR agonist | D1 ag | D1 antagonist
CC(=O)Nc1ccc(OS(=O)(=O)c2c(C)cc(C)cc2C)cc1 | -4.7 | -1.6 | 0.8 | 4.3 | -66.3*
O=C(NCc1ccccc1CN1CCCC1)c1ccc(Cl)c(S(=O)(=O)N2CCCC2)c1 | -1.7 | -7.7 | -0.2 | 12.1 | -51.1*
N#C/C(=C\c1ccc(N2CCCCC2)o1)C(N)=O | 7.0 | -6.6 | 21.2 | 36.9* | 0.0
CCCc1cc(=O)oc2cc(C)cc(O)c12 | -2.7 | -11.6 | 4.8 | 19.2 | -7.8
COc1ccc(N(CC(=O)NCCc2ccc(C)cc2)S(=O)(=O)c2c(C)nn(C)c2C)cc1 | -4.8 | -0.6 | -1.6 | 1.3 | -3.1
COCC(C)N1CC(O)=C(c2nc(-c3ccc(Cl)cc3)cs2)C1=N (stereo not drawn) | 1.3 | -16.1 | 0.4 | 1.4 | -30.5*
CC(=O)N1CCc2cc(CNC(=O)Cc3ccc(F)cc3)ccc21 | -3.3 | -2.4 | 0.0 | -0.5 | -0.1
COc1ccc(C(CNC(=O)c2ccc(OC)c(S(=O)(=O)N3CCCC3)c2)N2CCCC2)cc1 (stereo not drawn) | -4.4 | -0.2 | -0.2 | -0.2 | -6.2
Cc1[nH]c2ccccc2c1/C=C/c1nc2ccccc2c(=O)n1-c1cccc([N+](=O)[O-])c1 | 0.2 | -9.8 | -0.6 | -1.0 | -36.7*
COc1ccc(S(=O)(=O)N2CCN(Cc3cc(OC)c(O)c(OC)c3)CC2)cc1 | -2.4 | -2.1 | -0.1 | 1.2 | 11.1
O=C(O)c1cc(N/N=C/c2cccnc2)ccc1Cl | -2.3 | -0.8 | -0.2 | 0.7 | -32.9*
COc1cc(/C=C(\C#N)c2nc3ccccc3c(=O)[nH]2)cc(OC)c1OC | 3.1 | -3.5 | 1.1 | 3.5 | 3.6
Cc1ccc(NC(=O)Nc2ccccc2CC[N+](=O)[O-])cc1 | 1.7 | -6.8 | -0.1 | 8.6 | -32.4*
CSc1cccc(NC(=O)C2CCCN(C(=O)c3cnn(-c4ccc(F)cc4)c3-n3cccc3)C2)c1 (stereo not drawn) | 19.9 | -2.1 | 0.1 | 2.0 | -7.3
CCN(c1ccc(OC)cc1)S(=O)(=O)c1ccc2[nH]c3c(c2c1)CCCCC3 | 6.8 | -2.5 | 0.3 | 1.9 | -8.4
CNC(=O)C(=O)NCC1OCCCN1S(=O)(=O)c1ccc(F)cc1C (stereo not drawn) | 10.1 | -10.9 | 0.1 | 0.9 | -54.0*
COc1ccc(Br)cc1CN(C)CC(=O)Nc1cc(Cl)ccc1Cl | -0.3 | 1.5 | 1.4 | 6.1 | -31.2*
Cc1ccc(-n2c(SCC(=O)OC(C)C)nnc2-c2ccncc2)cc1 | -0.8 | 3.8 | 0.4 | 38.1* | 7.9
COC(=O)CSc1ncc2c(n1)-c1ccccc1N(Cc1ccc(Cl)cc1)S2(=O)=O | -0.6 | 0.1 | -0.1 | 2.1 | 4.2
COc1cccc(-c2ncc3ccccc3c2COC(=O)c2ccc(Br)cc2)c1 | 1.5 | -0.7 | 0.7 | 2.2 | .
Cc1ccc2nc(N=C(N)N)nc(C)c2c1 | -8.5 | -9.4 | 0.2 | 0.6 | -52.3*
CCC(=O)N1CCc2cc(S(=O)(=O)NC(CC(C)C)C(=O)Nc3cc(C)ccc3OC)ccc21 (stereo not drawn) | 7.9 | 2.0 | -1.1 | 0.2 | 21.3
CCOc1cc(C2C(C(=O)OC)=C(C)NC3=C2C(=O)c2ccccc23)c(Br)cc1O (stereo not drawn) | 2.2 | -5.6 | -0.6 | -0.4 | -7.7
Cc1nn(Cc2ccccc2)c(C)c1CCC(=O)O | 0.8 | -5.8 | 0.2 | 0.1 | -82.7*
COC(=O)c1ccccc1N1C(=O)[C@@H]2C(c3ccc(Br)cc3)=NO[C@@H]2C1=O | 13.8 | -2.5 | 1.5 | 7.8 | -48.3*
SMILES | TRHR enhancer | D1 PAM | TRHR agonist | D1 ag | D1 antagonist
c1coc(CNc2ncnc3[nH]ncc23)c1 | 7.5 | -4.3 | 1.8 | 6.0 | -40.7*
O=C(NC1CC(=O)N(c2ccc(Cl)cc2)C1)c1ccc(S(=O)(=O)N2CCCC2)cc1 (stereo not drawn) | 0.6 | 1.2 | 0.4 | 1.0 | .
CCCCN(C)CCCNC(=O)c1cc(-c2cccnc2)nc2ccccc12 | 10.4 | 2.6 | -0.3 | 2.3 | -59.4*!
Cc1ccc2nc(NCCc3ccc(Cl)cc3)c3nncn3c2c1 | 8.0 | -4.5 | 0.5 | 1.9 | -61.5*!
NC(=S)N/N=C/c1ncc(C(F)(F)F)cc1Cl | 10.3 | -1.8 | 11.1 | 31.2* | 3.0
O=C(NNC(=O)c1ccc(NC(=O)c2ccccc2)cc1)c1ccc(F)cc1 | -4.9 | -3.4 | 1.6 | 4.4 | -67.0*
Cc1cc(Cl)nc(-c2ccccc2)n1 | 13.2 | -3.7 | 0.5 | 0.7 | -3.6
O=c1c2oc3ccccc3c2n(Cc2cccc(F)c2)c(=O)n1Cc1ccco1 | 15.3 | 5.5 | -0.4 | 3.3 | 0.8
Cc1cc(N2CCN(c3ccccc3)CC2)nc(NCc2ccccc2)n1 | 1.5 | -3.7 | 1.1 | 7.5 | -49.5*
COc1ccc2c(c1)CC(C(=O)NCCc1ccc(S(N)(=O)=O)cc1)CO2 (stereo not drawn) | 2.5 | 2.2 | -0.4 | 0.4 | 8.2
COc1ccc(NC(=O)Cn2c(SCc3ccc(C)cc3)nc3cccnc32)c(OC)c1 | -26.8 | -3.2 | -0.2 | 11.3 | -26.9
O=C(NCCc1cccc(Cl)c1)c1cccc([N+](=O)[O-])c1 | -3.3 | -3.9 | -1.6 | 3.6 | -42.4*
O=c1[nH]c(CSc2nc3ccccc3[nH]2)nc2c1cnn2-c1ccccc1 | 1.3 | -6.2 | 0.1 | 16.3 | -37.3*
CC(C)(C)c1ccc(C(=O)OC/C(O)=C(\C#N)c2nc3ccccc3s2)cc1 | -3.0 | -9.8 | 0.9 | 9.7 | -75.5*
N#Cc1c(NC(=S)NC(=O)c2ccccc2)sc2c1CCCC2 | -2.2 | 0.6 | 0.2 | 2.0 | 17.7
CCOC(=O)c1ccc(Nc2nc3ccc(C(=O)c4ccccc4)cc3n3c(C)nnc23)cc1 | 0.5 | -0.1 | 1.0 | 3.9 | -12.0
Cc1cccc(NC(=O)c2ccc3oc(=O)c(S(=O)(=O)c4ccc(F)cc4)cc3c2)c1C | -0.3 | 1.9 | -0.9 | -0.3 | 20.7
CCC(NC(=S)NC1CCCCC1)c1ccc(C)cc1 (stereo not drawn) | -1.9 | -0.2 | 0.2 | 13.5 | -59.0*
CSc1ccc(CCNc2ncnc3onc(C)c23)cc1 | 21.6 | -8.7 | -1.0 | 35.4* | -50.5*
Cc1ccc(OCc2cc(C(=O)N(CCO)Cc3cccs3)no2)cc1C | 10.9 | -8.2 | -0.1 | 16.6 | -45.2*
CC(C)CCN(Cc1ccco1)S(=O)(=O)c1csc(C(N)=O)c1 | -7.5 | -2.5 | 0.3 | 3.2 | 1.6
COc1cccc(COC(=O)C2CCN(S(=O)(=O)c3ccc(C)cc3C)CC2)c1OC | -3.6 | -18.4 | 1.4 | 17.7 | -44.1*
NC(=O)CC(NC(=O)Cc1cccc2ccccc12)c1ccc(NCc2ccc(F)cc2)c([N+](=O)[O-])c1 (stereo not drawn) | -1.1 | 2.9 | -0.7 | 2.5 | 18.7
